Measured values published in ChEMBL document CHEMBL3433997, “St. Jude Leishmania screening dataset” (2016).

What was measured:
Type in all cases: functional
[1] = target: Solute carrier family 2, facilitated glucose transporter member 1 (Homo sapiens) (UniProt P11166); assay: ST_JUDE_LEISH: Cytotoxicity at 2uM final concentration against transgenic Leishmania Mexicana promastigotes LmGLUT1 that are glucose transport deficient and complemented with the human glucose transporter GLUT1. Activity is measured by DNA content using SYBR green in vitro
[2] = target: Hexose transporter 1 (Plasmodium falciparum) (UniProt O97467); assay: ST_JUDE_LEISH: Cytotoxicity at 2uM final concentration against transgenic Leishmania Mexicana promastigotes LmPfHT that are glucose transport deficient and complemented with the Plasmodium falciparum hexose transporter. Activity is measured by DNA content using SYBR green in vitro
[3] = target: Glucose transporter (Leishmania mexicana) (UniProt O61059); assay: ST_JUDE_LEISH: Cytotoxicity at 2uM final concentration against transgenic Leishmania Mexicana promastigotes LmGT2 that are glucose transport deficient and complemented with the L. Mexicana glucose transporter 2. Activity is measured by DNA content using SYBR green in vitro

Solute carrier family 2, facilitated glucose transporter member 1 (Homo sapiens), sequence (P11166 whole entry): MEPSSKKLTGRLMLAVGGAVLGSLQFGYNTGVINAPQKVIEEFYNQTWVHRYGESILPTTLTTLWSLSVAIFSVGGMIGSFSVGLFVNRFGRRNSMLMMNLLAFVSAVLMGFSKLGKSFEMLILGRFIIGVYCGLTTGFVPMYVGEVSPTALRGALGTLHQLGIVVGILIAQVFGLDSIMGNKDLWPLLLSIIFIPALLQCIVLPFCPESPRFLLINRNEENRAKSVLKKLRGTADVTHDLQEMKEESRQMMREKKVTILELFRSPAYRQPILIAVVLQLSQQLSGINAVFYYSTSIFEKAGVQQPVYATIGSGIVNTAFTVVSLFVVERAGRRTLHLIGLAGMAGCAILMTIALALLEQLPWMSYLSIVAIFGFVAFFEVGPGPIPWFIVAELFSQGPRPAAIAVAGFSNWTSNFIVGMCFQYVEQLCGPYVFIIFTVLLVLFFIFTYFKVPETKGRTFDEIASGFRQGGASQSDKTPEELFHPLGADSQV

SMILES	inhibition [1]	inhibition [2]	inhibition [3]
Fc1ccc2[nH]c(-c3cccc(-c4ccc(CNCC5CCCO5)cc4)c3)nc2c1 (stereo not drawn)	1.13%	-3.6%	-1.42%
CCN(CC)CCN(Cc1ccc(-c2ccc(C(F)(F)F)cc2)cc1)C(=O)Cn1c(CCc2cccc(F)c2F)cc(=O)c(C)c1C	11.5%	8.35%	3.62%
O=C(N[C@@H](CC1CCCCC1)C(=O)NC1CCCCC1)c1ccc(O)c(-c2cccc(C(F)(F)F)c2)c1	-2.73%	-1.15%	-3.33%
CC(=O)Nc1ncc(C(=O)Nc2ccc(-c3cccc(-c4nc5cc(F)ccc5[nH]4)c3)cc2)s1	6.62%	7%	6.95%
Cc1ccc(/C=C/C(=O)NCCCCCN2CCC(c3c[nH]c4ccccc34)CC2)cc1	5.46%	5.57%	3.18%
CCCCCC(C)c1cc(O)c2c(c1)OC(C)(C)C=C2C1=CCN(Cc2ccccc2)CC1 (stereo not drawn)	3.67%	3.53%	3.47%
CCOC(=O)c1cnc2c(OC)cc(OC)c(Cl)c2c1Nc1cccc(C)c1	9.4%	8.66%	4.43%
O=C(Nc1ccccc1)N(Cc1ccccc1-c1cccc(CNC2CCCC2)c1)C1CCN(Cc2ccccc2)CC1	0.15%	1.64%	4.91%
NCCCNc1nccc(N2CCc3ncnc(Nc4ccc(OCc5cccc(F)c5)c(Cl)c4)c3C2)n1	2.13%	4.48%	4.02%
OC(CNCc1ccccc1OCc1ccccc1)c1cccc(Cl)c1 (stereo not drawn)	5.6%	4.24%	5.2%
CN(C)CCCn1c(C(=O)OC(c2ccccc2)c2ccccc2)cc2cc(OCc3ccccc3)ccc21	-0.72%	0.08%	-2.32%
Cc1nc(-c2nc(NCCc3c(C)noc3C)ncc2-c2ccsc2)sc1C	1.02%	1.58%	2.5%
CN1CCN(CCCN(Cc2ccc(-c3ccc(CNCc4ccc5c(c4)OCO5)cc3)cc2)C(=O)Nc2ccccc2)CC1	11.6%	13.7%	11%
O=C(Nc1cccc(-c2ccc(-c3nc4cc(C(F)(F)F)ccc4[nH]3)cc2)c1)Nc1ccc(F)c(F)c1F	-0.86%	0.2%	0.37%
CCOc1ccc2[nH]c(-c3ccccc3)cc(=NN=Cc3ccncc3)c2c1	1.66%	4.54%	-0.25%
CCOc1ccc(C(=O)N2CCOC(CCN3CCC(c4ccccc4)CC3)(c3ccc(Cl)c(Cl)c3)C2)cc1 (stereo not drawn)	3.91%	3.91%	4.6%

SMILES	inhibition [1]	inhibition [2]	inhibition [3]
CC(CC1CCCCC1)NCc1ccccc1OCCC(=O)N1CCCC1C(N)=O (stereo not drawn)	3.79%	3.8%	0.2%
O=C(Nc1cccc(-c2ccc(-c3nc4ccccc4[nH]3)cc2)c1)Nc1ccc2c(c1)OCO2	1.14%	1.8%	0.06%
Clc1ccccc1CNc1noc(-c2sccc2Br)n1	0.33%	2.84%	1.17%
Cc1nnsc1C(=O)Nc1cccc(-c2cccc(-c3nc4cccc(C)c4[nH]3)c2)c1	-0.36%	-1.04%	-5.1%
C=CCn1cc(C2CCN(CCCCNC(=O)c3sc(-c4ccc(C(F)(F)F)cc4)nc3CO)CC2)c2cc(OC)ccc21	1.93%	3.91%	4.35%
CN1CCN(c2ccc(Nc3ccnc4ccc(-c5ccccc5)cc34)cc2)CC1	1.32%	1.83%	-1.67%
O=C(Nc1ccc(F)c(F)c1)c1ccc(CN2CCCN(Cc3cccc(O)c3)CC2)cc1	3.12%	2.77%	3.84%
CCCSc1nc2c(c(=O)n1Cc1ccco1)C1(CCCCC1)Cc1ccccc1-2	1.22%	1.9%	1.88%
CC[C@@H]([C@@H](CC(C)C)C(=O)N[C@@H](CCCCNC(=O)OCc1ccccc1)C(=O)Nc1ccccn1)N(O)C=O	4.89%	4.71%	3.88%
CS(=O)(=O)c1ccccc1CNC(=O)c1ccc(-c2ccc(-c3nc4cc(C(F)(F)F)ccc4[nH]3)s2)cc1	7.56%	2.99%	0.84%
O=C(N/C(=C/c1cccc([N+](=O)[O-])c1)c1nc2ccccc2[nH]1)c1cccc(Br)c1	2.64%	1.64%	-0.27%
Cn1c2ccccc2c2c3ccccc3c(CNC(CO)(CO)CO)cc21	13.8%	12.7%	6.67%
Cc1nc(N)nc(N)c1-c1cc(Cl)c(N)c(Cl)c1	-0.04%	-0.43%	-1.52%
OC(CN1CCN(Cc2ccccc2)CC1)Cn1c(-c2ccccc2)c(-c2ccccc2)c2ccccc21 (stereo not drawn)	2.91%	3.3%	2.72%
COc1ccc(-n2c(=O)c3c(n4c(SC(C)C)nnc24)-c2ccccc2CC32CCCCC2)cc1	1.32%	1.21%	0.1%
